This note sets out measurements from PubChem BioAssay (NCI).

Values joined by “and” are separate entries in the source; they are usually repeats but may differ in a detail not shown here. Identical values can stand only once. The panel holds about 83,000 compounds, 20% with a hit somewhere; the sample as a whole holds those more often.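 Treatment: one concentration, 48 hours, 96-well format. Scoring: percent growth, with anything below 10 considered active.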 Active and inactive are the calls of the source.

The test deals with NCI-H460 lung. Nature of the test: NCI-60 one-dose screen, 48 h (100 = growth as untreated, 0 = no growth, -100 = all killed). To be noted: 10 µM unless noted. On the procedure: Growth inhibition of the NCI-H460 human Non-Small Cell Lung tumor cell line is measured as a screen for anti-cancer activity. Cells are grown in 96 well plates and exposed to the test compound for 48 hours. Compounds are tested at a single concentration, which is 10^-5 M for most compounds. The reported endpoint is percent growth (GI% or GIPRCNT), where numbers from 0 - 100% represent growth inhibition, and numbers from -100% - 0 represent cell death. For example, a value of 40 represents 60% growth inhibition. A value of 0 means no net growth occurred over the course of the experiment. A value of -40 indicates 40% of cells at the beginning of the experiment died by the end of the experiment. A value of -100 means all cells are dead at the end of the experiment.
NCI-60 Human Tumor Cell Lines Screen was performed using the standard one-dose NCI protocol, which is described in more detail at https://dtp.cancer.gov/discovery_development/nci-60/default.htm.
Compounds with GIPRCNT values below 10 were considered active. Activity score was based on GIPRCNT using the following formula: […]
Score is 0 for GIPRCNT values of 100 or above, 50 for GIPRCNT values of 0, and 100 for GIPRCNT values of -100.
For `C[C@]12CCc3sc(Nc4ccc(F)cc4F)nc3C1=CC[C@@H]1[C@@H]2CC[C@]2(C)C(=O)CC[C@@H]12`, the growth is 60.9% (inactive). Consider `Cc1c2ccncc2c(C)c2c1[nH]c1ccccc12`, for which the growth was -69.2% (active). In the case of `Cc1cc[c-]cc1.Fc1c[c-]c(-c2ccccn2)c(F)c1.[Pt+2].c1ccc([PH+](c2ccccc2)c2ccccn2)cc1` it was 61.5% (inactive); in that of `N#CC(C#N)=Cc1cccc(F)c1`, 105% (inactive).

On to `N#Cc1ccc(Cl)cc1`, for which the growth is 122% (inactive). Turning to `Oc1cc(N2CC2)c(O)cc1N1CC1`, the growth was -14.6% (active).

In the case of `C/C(=C(\c1ccc(OCCN2CCOCC2)cc1)c1ccc(OC(=O)Cc2ccccc2)cc1)c1ccc(Cl)cc1`, the growth is 97.6% (inactive). As to `O=C(O)CNCP(=O)(O)O`, the growth was 119% (inactive). Regarding `C[C@]12CCc3sc(Nc4ccc(O)cc4)nc3C1=CC[C@@H]1[C@@H]2CC[C@]2(C)C(=O)CC[C@@H]12`, the growth was 65.6% (inactive).

`O=C(CBr)OCCOC(=O)CBr`: the growth is 95% (inactive). In the case of `C[C@]12CCC(=O)C[C@@H]1CC[C@@H]1[C@@H]2CC[C@]2(C)[C@@H](OC(=O)N(CCCl)N=O)CC[C@@H]12` it was -64% (active); in that of `C[C@]12CC[C@H](O)C[C@@H]1CC[C@@H]1[C@@H]2CC[C@]2(C)OC(=O)CC[C@@H]12`, 109% (inactive); in that of `Cc1c(C)c(N)c(C)c(C)c1N`, 39.8% (inactive). `C/C=C(/C)C(=O)O[C@H]1CC[C@@]2(C)[C@@H]3CC[C@H]4[C@]5(O)C[C@H](O)[C@@]6(O)[C@@H](CN7C[C@@H](C)CC[C@H]7[C@@]6(C)O)[C@]5(O)C[C@@]42O[C@@]13O`: the growth is 110% (inactive). In the case of `O=C(O)c1ccc(=O)[nH]c1`, the growth was 111% (inactive) and 104% (inactive). With `COC(=O)CCP(CCC(=O)OC)c1ccccc1`, the growth is 111% (inactive).

As for `C=C[Se]CC(=O)/C=C/c1ccccc1`, the growth was 12.8% (inactive). Turning to `CC1(C)CN=C(NN=C(/C=C/c2ccc(C(F)(F)F)cc2)/C=C/c2ccc(C(F)(F)F)cc2)NC1`, the growth is -54% (active). As for `O=c1[nH]c(=O)[nH]c(=O)[nH]1`, the growth is 111% (inactive). Take `CCCC(C)SP(=S)(SC(C)CCC)SC(C)CCC` (stereo not given): the growth is 98.9% (inactive). Next, `COc1ccc2c(c1)c(-c1nc(-c3c[nH]c4ncccc34)cs1)cn2CCCCN1CCOCC1`: 4.29% (active); `O=C(CCCN1CCC2(CC1)C(=O)NCN2c1ccccc1)c1ccc(F)cc1`: 108% (inactive) and 94.1% (inactive); `Oc1ccc(O)c(Cl)c1`: 99.7% (inactive) and 102% (inactive). In the case of `CC[C@H](C)[C@H](NC(=O)[C@H]1CCCCN1C)C(=O)N(C)[C@H](CCc1nc(C(=O)N[C@@H](Cc2ccccc2)C[C@H](C)C(=O)O)cs1)C(C)C`, the growth is 8.77% (active).

As for `N#CC(N)c1ccccc1` (stereo not given), the growth was 102% (inactive). With `CC1(C)C=Cc2c(ccc3c2[N+]([O-])=C2C3=C[C@@]34NC(=O)[C@]5(CCCN5C3=O)C[C@@H]4C2(C)C)O1`, the growth was 26.9% (inactive). For the molecule `O=C1CCCCC1CN1CCCCC1` (stereo not given), the growth was 101% (inactive).

As to `Clc1ccc(COC(Cn2ccnc2)c2ccc(Cl)cc2Cl)c(Cl)c1` (stereo not given), the growth was 56.8% (inactive) and 55.9% (inactive). Regarding `C[Se]/C=C1/C(=O)N(c2c(Cl)cccc2Cl)c2ccccc21`, the growth was 14.6% (inactive). Turning to `O=C(O)C(F)F`, the growth was 89.2% (inactive).

With `Cc1ccc(C(=O)O[C@H](C(=O)O)[C@H](OC(=O)c2ccc(C)cc2)C(=O)O)cc1`, the growth was 115% (inactive). For the molecule `CC[C@H](C)[C@H](NC(=O)CN(C)C)C(=O)N(C)[C@H](C[C@@H](OC(C)=O)c1nc(C(=O)NC23CC(C(=O)OC)(C2)C3)cs1)C(C)C`, the growth is 7.29% (active).

In the case of `Nc1ccc(P(=O)(O)O)cc1`, the growth was 113% (inactive) and 103% (inactive).

`CN1[C@@H](CC(=O)c2ccccc2)CCC[C@H]1CC(=O)c1ccccc1`: the growth was 115% (inactive).

For `CCC1CCC(=O)O1` (stereo not given), the growth is 103% (inactive) and 110% (inactive). As for `O=C(Cc1ccccc1)NC(O)C(Cl)(Cl)Cl` (stereo not given), the growth is 120% (inactive).

Take `C[C@]12CC[C@H]3[C@@H](C[C@@H]4SC(Nc5cccc(F)c5)=N[C@@]45CC(=O)CC[C@]35C)[C@@H]1CCC2=O`: the growth is 52% (inactive).

As for `Cc1ccc(P(=O)(O)O)cc1`, the growth is 108% (inactive).

As for `O=C(O)C(Br)CBr` (stereo not given), the growth is 102% (inactive). In the case of `Nc1c(Cl)c(Cl)nc(C(=O)O)c1Cl`, the growth is 102% (inactive).
